# Bioassay records from PubChem BioAssay.
# ROS inducer: raises reactive oxygen species in U2OS cancer cells | 2% of 46,000 active | ROS induction (% of piperlongumine), % at 10 µM | U2OS ROS induction, H2DCF-DA fluorescence; in the data active means ROS induction above about 79%, passing the limit was not always enough;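 further: 0% = DMSO vehicle median and 100% = reference compound median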
# Starred values were filed as active, the others as inactive. The full list was thinned out, with hits kept by preference.
SMILES,ROS inducer
CCOC(=O)c1c(CSc2nc(C)ccc2C#N)oc2ccc(OC(C)=O)cc12,154*
O=c1cc(NCc2ccccc2)[nH]nc1-c1ccccc1,20
O=C(NC1CCCC1)C1CCN(c2nc3ccccc3n3cccc23)CC1,-3
C[C@@H]1CN([C@@H](C)CO)C(=O)Cc2cc(NC(=O)Nc3ccccc3)ccc2O[C@@H]1CN(C)CC1CCCCC1,95*
COc1ccc(-c2nnc3c4ccccc4c(C)nn23)cc1S(=O)(=O)N1CCCCC1,23
C[C@@H]1CN([C@H](C)CO)C(=O)c2cc(NC(=O)Cc3ccccc3)ccc2O[C@H]1CN(C)Cc1ccc(Oc2ccccc2)cc1,-1
C[C@H](CO)N1C[C@H](C)[C@@H](CN(C)S(=O)(=O)c2cccs2)OCc2cn(nn2)CCCC1=O,-26
C[C@H](CO)N1C[C@H](C)[C@H](CN(C)S(=O)(=O)c2cccs2)OCc2cn(nn2)CCCC1=O,28
C[C@H]1CN([C@@H](C)CO)C(=O)c2cccc(NC(=O)Nc3ccc(C(F)(F)F)cc3)c2O[C@@H]1CN(C)Cc1ccc(-c2ccccc2)cc1,43
CCN(CC(=O)Nc1ccc(C)c(C)c1)S(=O)(=O)c1ccc(C)cc1,-2
C[C@@H]1CN([C@H](C)CO)C(=O)c2cccc(NC(=O)NC3CCCCC3)c2O[C@@H]1CN(C)Cc1ccc(-c2ccccc2)cc1,101*
CCCc1c(C(=O)OCC)c(C(=O)OCC)c2c(-c3ccccc3)nc(N3CCOCC3)nn12,114*
C[C@@H]1CN([C@H](C)CO)C(=O)c2cccc(NS(=O)(=O)c3ccccc3)c2O[C@@H]1CN(C)Cc1ccc(Cl)c(Cl)c1,27
C[C@H]1CN([C@@H](C)CO)C(=O)Cc2cc(N(C)C)ccc2O[C@@H]1CN(C)S(=O)(=O)c1ccc(Cl)cc1,19
COc1ccc(CN(C)C[C@H]2Oc3ccc(NS(=O)(=O)c4cn(C)cn4)cc3C(=O)N([C@@H](C)CO)C[C@@H]2C)cc1,-2
C[C@@H]1CN([C@@H](C)CO)C(=O)Cc2cc(NS(=O)(=O)c3cn(C)cn3)ccc2O[C@@H]1CN(C)S(C)(=O)=O,109*
C[C@H](CO)N1C[C@H](C)[C@H](CN(C)S(=O)(=O)c2ccccc2)Oc2ccc(NC(=O)Nc3ccc(C(F)(F)F)cc3)cc2C1=O,1
C[C@@H]1O[C@@H](Oc2ccc(-c3coc4cc(O[C@@H]5O[C@@H](C)[C@H](O)[C@@H](O)[C@H]5O)ccc4c3=O)cc2)[C@H](O)[C@H](O)[C@H]1O,-9
O=C(Nc1cccc(NC(=S)NC(=O)c2ccco2)c1)c1ccccc1,-5
COc1ccc(NC(=O)N(C)C[C@H]2Oc3c(cccc3N(C)C)C(=O)N([C@H](C)CO)C[C@@H]2C)cc1,79*
COc1ccccc1N1CCN(C(=O)c2cnn3c(C)c(Cc4cccc(C)c4)c(C)nc23)CC1,14
O=C(CCCCCCC(=O)Nc1ccccc1O)N/N=C/c1c(O)ccc2ccccc12,45
CC1(C)CC(=O)C(C=NC(CO)(CO)CO)=C(O)C1,2
O=C(O)c1cnn2c(C(F)(F)F)cc(-c3ccco3)nc12,-13
CC(C)C(C(=O)O)N1C(=O)/C(=C/c2ccccc2)SC1=S (stereo not given),-4
SMILES,ROS inducer
CCOC(=O)c1c(C)oc2ccc(OCc3cccc([N+](=O)[O-])c3)cc12,3
C[C@@H]1CCCCO[C@H](CN(C)S(=O)(=O)c2ccccc2)[C@@H](C)CN([C@H](C)CO)C(=O)c2cc(NC(=O)Nc3ccc(C(F)(F)F)cc3)ccc2O1,80*
CC1CC(C)CN(S(=O)(=O)c2ccc(Cl)cc2)C1 (stereo not given),-5
O=C(CSc1nc2ccc([N+](=O)[O-])cc2[nH]1)Nc1cc(C(F)(F)F)cc(C(F)(F)F)c1,2
C=CCNc1ncnc2c1c(-c1ccccc1)cn2-c1ccc(OCC)cc1,46
COc1cccc(-c2cnc3c(c2)C(=O)N([C@H](C)CO)C[C@H](C)[C@H](CN(C)C(=O)Nc2ccc(F)cc2)O3)c1,29
C[C@H](CO)N1C[C@H](C)[C@@H](CN(C)Cc2ccccc2)Oc2c(NC(=O)NC3CCCCC3)cccc2C1=O,1
Cc1sc2nc(C(=O)Oc3ccc(F)cc3)cc(N)c2c1C,8
O=C(NC1CCCC1)c1ccccc1,-3
CCc1nn(Cc2ccccc2)c(=O)c2cc3cc(C)ccc3n12,16
COc1ccc(CCNC(=O)[C@@H]2c3ccccc3C(=O)N(CC34CC5CC(CC(C5)C3)C4)[C@H]2c2ccc(CO)cc2)cc1,16
CCOC(=O)c1cnc2c(-c3ccccc3)cnn2c1C,45
Cc1ccc(-n2c(Cn3ncc4ccccc4c3=O)n[nH]c2=S)c(Br)c1,-12
COc1ccc(-c2coc3cc(O)ccc3c2=O)c(OC)c1,0
CNC[C@H]1Oc2ccc(NS(=O)(=O)c3c(C)noc3C)cc2CC(=O)N([C@@H](C)CO)C[C@H]1C,7
CN(C)CCCNC(=O)[C@@]1(c2ccc([N+](=O)[O-])cc2)CC(=O)N(C2CCCCC2)[C@@H]1c1ccc(CO)cc1I,31
N#CC1=C(N)N2CCSC2=NC1(C(F)(F)F)C(F)(F)F,47
C[C@@H]1CCCCO[C@H](CN(C)C(=O)Nc2cccc3ccccc23)[C@@H](C)CN([C@H](C)CO)C(=O)c2cc(NS(=O)(=O)c3ccc(Cl)cc3)ccc2O1,89*
OC(CSc1ncnc2nc[nH]c12)c1ccc(Cl)cc1 (stereo not given),-8
COc1cccc(-c2cnc3c(c2)C(=O)N([C@H](C)CO)C[C@H](C)[C@H](CN(C)C(=O)Nc2cccc4ccccc24)O3)c1,93*
Cc1nnc(NCCc2ccccc2)[nH]c1=O,-6
COc1cc(OC)c2c(=O)c(O)c(-c3ccc(OC)c(OC)c3)oc2c1,83*
C[C@H]1CN([C@@H](C)CO)C(=O)Cc2cc(NS(=O)(=O)c3cn(C)cn3)ccc2O[C@@H]1CN(C)Cc1ccc(Oc2ccccc2)cc1,-7
O=C1CCC(c2ccccc2)c2cc(Oc3c(F)c(N4CCOCC4)nc(F)c3Cl)ccc21 (stereo not given),0
CCN(CC)c1cc(-c2cccs2)nc(SCC(=O)c2cccs2)c1C#N,220*
SMILES,ROS inducer
C[C@@H]1CN([C@H](C)CO)C(=O)c2cc(NC(=O)CCCN(C)C)ccc2O[C@@H]1CN(C)S(=O)(=O)c1cccs1,14
O=C(Nc1ccc(Br)cc1)c1ccc(NS(=O)(=O)c2cccc3cccnc23)cc1,10
COc1ccc(OC)c2c1CC(C)(C)n1c(-c3ccc(Cl)cc3)nnc1-2,-5
Cc1nn2c3c(cnc2c1-c1ccccc1)C(=O)CC(C)(C)C3,26
COc1cc2c(cc1OC)CN(C(=O)[C@@H]1[C@H]3C(=O)O[C@H](c4ccccc4)[C@H](c4ccccc4)N3[C@H](c3ccc(OCCO)cc3)[C@@]13C(=O)Nc1ccc(C#CC4=CCCCC4)cc13)CC2,17
CCOC(=O)c1cnc2c(C(F)(F)F)cccc2c1NCCCN1CCOCC1,113*
Cc1cc2c(cc1S(=O)(=O)N1CCc3ccccc31)OCC(=O)N2,18
C[C@@H]1CCCCO[C@@H](CN(C)Cc2ccc(C(=O)Nc3ccccc3N)cc2)[C@@H](C)CN([C@H](C)CO)C(=O)c2cc(NC(=O)Nc3ccc(C(F)(F)F)cc3)ccc2O1,21
S=C(Nc1ccccc1)N1CCN(c2ccc3nnc(-c4ccccc4)n3n2)CC1,240*
CC(=O)N/C(=C/c1ccccc1)C(=O)Nc1ccc(I)cc1,3
CCOC(=O)c1cnc2c(ccc3ccccc32)c1NCCOC(=O)c1cccnc1,248*
C=CC1CN(C(C)=O)CCC1CCC(=O)c1ccnc2ccccc12 (stereo not given),6
